From PubChem BioAssay (Tox21)
Records with an inconclusive call do not appear. The source made the active and inactive calls. Unless noted, calls follow the shape of the full dose curve.

How the values were obtained:
[1] = Nuclear factor erythroid 2-related factor 2/antioxidant responsive element (Nrf2/ARE) small molecule agonists: qHTS cell viability counter screen in human keratinocytes (AID 1919968; active = well fitted curve in the direction sought with a large enough effect in the repeat runs; an effect the other way counts as inactive or inconclusive; also: nearly all actives have a fitted effect of over 55% in size; also: potency is read from the fitted curve at half-maximal effect)
Method in brief: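 HaCaT ARE reporter line, 1,500 cells/well; 5 h settle, 37 C/5% CO2; cpd in DMSO pinned; 23 h exposure; CellTiter-Fluor, 1 h; fluorescence.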

[2] = Nuclear factor erythroid 2-related factor 2/antioxidant responsive element (Nrf2/ARE) small molecule agonists: luciferase reporter gene qHTS assay in human keratinocytes (AID 1919969); also: nearly all actives have a fitted effect of over 35% in size; also: potency is read from the fitted curve at half-maximal effect
[3] = target: Gonadotropin-releasing hormone receptor (Homo sapiens) (UniProt P30968); assay: Human gonadotropin-releasing hormone receptor (GnRHR) small molecule agonists, calcium flux assay in GnRHR-HEK293 cells (AID 1920063); also: nearly all actives have a fitted effect of over 35% in size
Sequence of Gonadotropin-releasing hormone receptor (Homo sapiens) (P30968 whole entry, looked up): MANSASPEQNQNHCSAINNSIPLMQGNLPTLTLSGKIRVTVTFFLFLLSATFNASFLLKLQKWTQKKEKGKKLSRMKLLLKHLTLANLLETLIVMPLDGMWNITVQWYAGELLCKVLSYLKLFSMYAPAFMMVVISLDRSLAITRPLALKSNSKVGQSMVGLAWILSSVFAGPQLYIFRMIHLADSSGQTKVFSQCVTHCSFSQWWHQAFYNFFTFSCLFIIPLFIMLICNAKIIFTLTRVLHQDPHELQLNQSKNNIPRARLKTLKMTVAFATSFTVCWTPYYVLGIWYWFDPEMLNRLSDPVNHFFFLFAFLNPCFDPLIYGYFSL
Method in brief: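 GnRHR-HEK293, 1500 cells/well, 18 h 37 C/5% CO2; Ca dye 1 h 37 C; cpd pinned (DMSO), agonist mode; kinetic FL 480/540, 3 min, 1 s reads; 15 conc, n=3.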

[4] = target: KiSS-1 receptor (Homo sapiens) (UniProt Q969F8); assay: Human kisspeptin (KISS1R) small molecule agonists, calcium flux assay in KISS1R-HEK293 cells (AID 1920064; active = well fitted curve in the direction sought with a large enough effect in the repeat runs; an effect the other way counts as inactive or inconclusive)
Sequence of KiSS-1 receptor (Homo sapiens) (Q969F8 whole entry, looked up): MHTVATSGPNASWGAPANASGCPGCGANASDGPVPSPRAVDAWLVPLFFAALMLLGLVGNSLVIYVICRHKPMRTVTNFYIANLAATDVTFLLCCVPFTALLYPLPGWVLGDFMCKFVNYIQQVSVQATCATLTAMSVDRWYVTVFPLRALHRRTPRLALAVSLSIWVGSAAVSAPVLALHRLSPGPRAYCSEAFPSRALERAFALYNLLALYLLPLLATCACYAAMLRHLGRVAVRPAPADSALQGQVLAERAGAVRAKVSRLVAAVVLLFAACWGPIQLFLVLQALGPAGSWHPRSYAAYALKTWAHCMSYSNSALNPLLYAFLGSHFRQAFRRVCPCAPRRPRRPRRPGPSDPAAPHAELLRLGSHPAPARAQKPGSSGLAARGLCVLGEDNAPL
Method in brief: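 Stable human KISS1R HEK293 line; 18 h plating, 37 C/5% CO2; calcium dye 1 h 37 C; compound pin transfer; kinetic fluorescence Ex/Em 480/540, 3 min.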

[5] = G protein-coupled receptor (GPCR) small molecule agonists, calcium flux assay: HEK293 wild type cell line counter screen (AID 1920065)
Method in brief: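 Kinetic fluorescence at Ex/Em 480/540, recorded every second over 3 min, served as the read-out after compound addition. Each compound was tested at 15 concentrations in triplicate on cells pre-loaded with calcium dye for 1 h.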

[6] = p53 small molecule agonists, cell-based qHTS assay with human liver microsomes (AID 1963577);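 also: p53 response element beta-lactamase reporter cells with liver microsomes plus NADPH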
Method in brief: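 p53RE-bla cells; 5 h settle, 37 C/5% CO2; cpd + HLM 0.5 mg/mL + NADPH 0.5 mg/mL (final); 16 h 37 C; LiveBLAzer 2 h RT dark; fluorescence readout.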

[7] = p53 small molecule agonists, cell-based qHTS assay with rat liver microsomes (AID 1963578)
Method in brief: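 Rat liver microsome activation: microsomes 0.5 mg/mL, NADPH 0.5 mg/mL final; p53RE-bla cells, 16 h 37 C; LiveBLAzer readout, 2 h RT dark.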

[8] = p53 small molecule agonists, cell-based qHTS assay with rat liver microsomes: qHTS cell viability counter screen (AID 1963580); also: nearly all actives have a fitted effect of over 45% in size
Method in brief: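 HCT-116 p53RE-bla, 4,000 cells/well, 5 h pre-incubation; cpd + rat liver microsomes 0.5 mg/mL + NADPH 0.5 mg/mL (final); 16 h, 37 C; CellTiter-Glo, 30 min RT; luminescence.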

[9] = p53 small molecule agonists, cell-based qHTS assay: qHTS cell viability counter screen (AID 1963581); also: nearly all actives have a fitted effect of over 45% in size
Method in brief: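 HCT-116 p53RE-bla cells, 4,000/well, plated 5 h before compound pin transfer; 16 h at 37 C; bla substrate 2 h RT; then CellTiter-Glo, 30 min RT, luminescence.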

[10] = target: 5-hydroxytryptamine receptor 2A (Homo sapiens) (UniProt P28223); assay: 5-hydroxytryptamine receptor 2A (HTR2A) small molecule antagonists, cell-based qHTS assay (AID 1963586); also: nearly all actives have a fitted effect of over 45% in size
Sequence of 5-hydroxytryptamine receptor 2A (Homo sapiens) (P28223 whole entry, looked up): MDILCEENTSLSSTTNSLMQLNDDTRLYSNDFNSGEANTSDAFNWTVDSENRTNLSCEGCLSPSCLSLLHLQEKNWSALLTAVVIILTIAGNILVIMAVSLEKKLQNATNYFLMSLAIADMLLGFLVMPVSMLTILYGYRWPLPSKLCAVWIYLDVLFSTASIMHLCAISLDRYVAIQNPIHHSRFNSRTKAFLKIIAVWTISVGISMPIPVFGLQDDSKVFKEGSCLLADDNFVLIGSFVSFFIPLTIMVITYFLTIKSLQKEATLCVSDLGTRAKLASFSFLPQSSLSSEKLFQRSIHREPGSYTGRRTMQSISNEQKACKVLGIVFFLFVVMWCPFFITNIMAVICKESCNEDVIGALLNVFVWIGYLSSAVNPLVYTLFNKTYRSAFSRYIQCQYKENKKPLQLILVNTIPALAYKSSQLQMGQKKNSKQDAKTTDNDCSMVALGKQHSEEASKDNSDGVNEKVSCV
Method in brief: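 Antagonist-mode intracellular calcium assay: DOI (4 nM) added after 5 min compound pre-incubation at room temperature to dye-loaded HTR2A-CHO cells. Fluorescence followed for 3 min, sampled every second.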

[11] = target: Muscarinic acetylcholine receptor M1 (Homo sapiens) (UniProt P11229); assay: Cholinergic receptor muscarinic 1 (CHRM1) small molecule antagonists, cell-based qHTS assay (AID 1963588); also: nearly all actives have a fitted effect of over 40% in size
Sequence of Muscarinic acetylcholine receptor M1 (Homo sapiens) (P11229 whole entry, looked up): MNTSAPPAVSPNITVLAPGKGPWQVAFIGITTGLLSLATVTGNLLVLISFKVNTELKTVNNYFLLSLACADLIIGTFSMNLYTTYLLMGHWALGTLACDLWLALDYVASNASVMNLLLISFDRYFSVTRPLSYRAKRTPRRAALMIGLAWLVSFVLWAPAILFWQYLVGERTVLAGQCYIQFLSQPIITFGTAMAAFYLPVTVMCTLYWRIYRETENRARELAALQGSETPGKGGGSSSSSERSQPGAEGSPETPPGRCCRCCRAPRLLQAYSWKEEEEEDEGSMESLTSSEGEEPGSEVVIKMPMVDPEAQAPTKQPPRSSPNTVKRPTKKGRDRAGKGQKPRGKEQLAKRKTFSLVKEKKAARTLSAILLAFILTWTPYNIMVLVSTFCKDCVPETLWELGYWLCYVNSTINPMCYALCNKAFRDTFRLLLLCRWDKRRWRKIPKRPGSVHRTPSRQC
Method in brief: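 CHRM1-CHO calcium-flux assay, antagonist mode. Cells were seeded 18 h, dye-loaded 1 h at 37 C and given compound for 5 min at RT, then acetylcholine was added at 50nM. FDSS fluorescence was read 3 min; 15 concentrations, three runs.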

[12] = target: Muscarinic acetylcholine receptor M1 (Homo sapiens) (UniProt P11229); assay: Cholinergic receptor muscarinic 1 (CHRM1) small molecule agonists, cell-based qHTS assay (AID 1963589); also: nearly all actives have a fitted effect of over 35% in size
Method in brief: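 Human M1 in stable CHO line; 18 h plating, 1 h dye load 37 C; cpd added (agonist mode); Ca2+ fluorescence kinetic read, 1 s intervals; 15 conc, 3 runs.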

[13] = cAMP Responsive Elements (CRE) small molecule agonists, cell-based qHTS assay (AID 1963590)
Method in brief: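 HEK 293T CRE-bla, 2,000 cells/well, 18 h preincubation 37 C/5% CO2; cpds (DMSO) pinned, 3 h; LiveBLAzer B/G FRET substrate, 2 h RT.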

[14] = target: Beta-2 adrenergic receptor (Homo sapiens) (UniProt P07550); assay: Adrenergic beta2 receptor (ADRB2) small molecule antagonists, cell-based qHTS assay (AID 1963592); also: series mostly up to about 92 µM; nearly all actives have a fitted effect of over 50% in size
Sequence of Beta-2 adrenergic receptor (Homo sapiens) (P07550 whole entry, looked up): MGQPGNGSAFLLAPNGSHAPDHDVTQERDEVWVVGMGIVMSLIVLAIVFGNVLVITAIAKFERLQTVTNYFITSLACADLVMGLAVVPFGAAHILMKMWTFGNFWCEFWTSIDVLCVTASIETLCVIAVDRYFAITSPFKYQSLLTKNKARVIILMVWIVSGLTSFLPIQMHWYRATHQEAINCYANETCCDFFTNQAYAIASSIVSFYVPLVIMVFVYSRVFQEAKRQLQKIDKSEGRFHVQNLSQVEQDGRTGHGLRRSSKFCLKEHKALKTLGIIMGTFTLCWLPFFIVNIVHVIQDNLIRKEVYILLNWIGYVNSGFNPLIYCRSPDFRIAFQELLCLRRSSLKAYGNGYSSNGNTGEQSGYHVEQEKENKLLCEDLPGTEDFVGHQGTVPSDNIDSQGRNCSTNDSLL
Method in brief: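 Cells (CHO, stable ADRB2 overexpression) incubated 18-20hr at 37C; compounds added from DMSO; agonist mix (1nM isoproterenol, 100uM IBMX, 25uM Ro-20-1724) added; 0.5hr RT; d2-cAMP and anti-cAMP-cryptate added; 1hr RT; 665/615 nm read.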

[15] = target: Beta-2 adrenergic receptor (Homo sapiens) (UniProt P07550); assay: Adrenergic beta2 receptor (ADRB2) small molecule agonists, cell-based qHTS assay (AID 1963593);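 also: CHO cells stably overexpressing human ADRB2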
Method in brief: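 CHO cells stably over-expressing ADRB2 were plated overnight at 37C, then dosed with compounds plus a stimulation mix containing 100uM IBMX and 25uM Ro-20-1724 for 0.5hr at room temperature. cAMP was measured by HTRF competition, 1hr.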

[16] = target: D(2) dopamine receptor (Homo sapiens) (UniProt P14416); assay: Dopamine D2 receptor (DRD2) small molecule agonists, cell-based qHTS assay (AID 1963594); also: nearly all actives have a fitted effect of over 35% in size
Sequence of D(2) dopamine receptor (Homo sapiens) (P14416 whole entry, looked up): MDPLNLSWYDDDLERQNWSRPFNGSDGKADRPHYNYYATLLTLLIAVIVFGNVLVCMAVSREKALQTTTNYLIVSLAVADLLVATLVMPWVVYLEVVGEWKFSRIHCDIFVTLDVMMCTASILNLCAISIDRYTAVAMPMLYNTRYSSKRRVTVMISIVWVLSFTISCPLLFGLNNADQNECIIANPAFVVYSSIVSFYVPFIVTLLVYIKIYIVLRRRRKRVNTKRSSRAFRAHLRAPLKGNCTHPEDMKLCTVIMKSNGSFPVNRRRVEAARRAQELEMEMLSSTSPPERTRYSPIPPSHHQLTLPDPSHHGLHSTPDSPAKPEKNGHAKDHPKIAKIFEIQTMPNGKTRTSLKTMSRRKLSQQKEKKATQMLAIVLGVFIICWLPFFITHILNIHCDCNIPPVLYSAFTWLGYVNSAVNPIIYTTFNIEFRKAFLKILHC
Method in brief: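 cAMP accumulation in DRD2-HEK293 cells measured by HTRF after 1 h detection; compounds added 10 min before NKH477 (200nM […]) forskolin-analogue stimulation, 30 min at room temperature, with Ro20-1724 present at 0.1 mM final.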

[17] = target: D(2) dopamine receptor (Homo sapiens) (UniProt P14416); assay: Dopamine D2 receptor (DRD2) small molecule antagonists, cell-based qHTS assay (AID 1963595; active = well fitted inhibition curve with a large enough effect in the signal ratio in the repeat runs, with a control signal flat; the % refers to the signal ratio)
Method in brief: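 Readout: HTRF cAMP, cAMP-d2 competing with cellular cAMP for anti-cAMP cryptate, read after 1 h. Cells: DRD2-HEK293. Conditions: 0.1 mM Ro20-1724, 12 nM quinpirole, 200 nM NKH477, 30 min RT.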

[18] = target: 5-hydroxytryptamine receptor 2A (Homo sapiens) (UniProt P28223); assay: 5-hydroxytryptamine receptor 2A (HTR2A) small molecule agonists, cell-based qHTS assay (AID 1963587); also: nearly all actives have a fitted effect of over 30% in size
Method in brief: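 Kinetic calcium-flux fluorescence (2 min, 1 sec intervals) after compound addition in agonist mode. HTR2A-CHO cells were cultured 18 h, then dye-loaded 1 h at 37 C.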

[19] = cAMP Responsive Elements (CRE) small molecule antagonists, cell-based qHTS assay (AID 1963591; active = well fitted inhibition curve with a large enough effect in the signal ratio in the repeat runs, not every such curve was filed as active; the % refers to the signal ratio)
Method in brief: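 Beta-lactamase reporter read by FRET substrate (LiveBLAzer B/G) after 2 h at room temperature. CRE-bla HEK293T cells had received compound plus 0.25 uM (final) NKH477 for 3 h at 37 °C.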

[20] = p53 small molecule agonists, cell-based qHTS assay (AID 1963582; active = well fitted activation curve with a large enough effect in the signal ratio in the repeat runs, not every such curve was filed as active; the % refers to the signal ratio)
Method in brief: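 Reporter line: p53RE-bla. Pre-incubation 5 h, 37 C, 5% CO2; compound (DMSO, pin tool) 16 h, 37 C; B/G FRET substrate 2 h RT; fluorescence intensity read.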
% is scaled to controls: 0 for no effect and ±100 for the full control effect.

CC(=O)Oc1ccc(C2(c3ccc(OC(C)=O)cc3)C(=O)Nc3ccccc32)cc1
inactive: Potency [1] | Potency [3] | outcome [4] | outcome [5] | Potency [6] | Potency [7] | Potency [8] | Potency [9] | Potency [10] | Potency [11] | Potency [12] | Potency [13] | Potency [14] | Potency [15] | Potency [16] | Potency [17]
active: Potency [2] 0.266 µM

C/C=C\C/C=C/CCCCCCCCOC(C)=O
active: Potency [2] 68.6 µM
inactive: Potency [1] | Potency [3] | outcome [4] | outcome [5] | Potency [6] | Potency [7] | Potency [8] | Potency [10] | Potency [18] | Potency [11] | Potency [12] | Potency [14] | Potency [15] | Potency [16] | Potency [17]

C=C1C(CCl)(CCl)C2(Cl)C(Cl)C(Cl)C1(Cl)C2(Cl)Cl (stereo not given)
inactive: Potency [3] | outcome [4] | outcome [5] | Potency [6] | Potency [7] | Potency [8] | Potency [10] | Potency [15] | Potency [16] | Potency [17]
active: Potency [1] 38.1 µM | Potency [2] 15.2 µM

C=COC(=O)C(C)(CC)CCC(C)C (stereo not given)
inactive: Potency [1] | Potency [2] | Potency [3] | outcome [4] | outcome [5] | Potency [6] | Potency [7] | Potency [8] | Potency [10] | Potency [18] | Potency [11] | Potency [12] | Potency [13] | Potency [19] | Potency [14] | Potency [16] | Potency [17]

CC(C)(C)NCC(O)COc1cccc2c1CCC(=O)N2 (stereo not given)
inactive: Potency [1] | Potency [2] | Potency [3] | outcome [4] | outcome [5] | Potency [6] | Potency [7] | Potency [8] | Potency [20] | Potency [10] | Potency [18] | Potency [11] | Potency [12] | Potency [13] | Potency [19] | Potency [17]

NNc1nnc(NN)c2ccccc12
inactive: Potency [1] | Potency [2] | Potency [3] | outcome [4] | outcome [5] | Potency [6] | Potency [7] | Potency [8] | Potency [9] | Potency [12] | Potency [13] | Potency [19] | Potency [14] | Potency [15] | Potency [16] | Potency [17]

O=C(CCCCCCCCC#CI)Oc1ccccc1
inactive: Potency [1] | Potency [2] | Potency [3] | outcome [4] | outcome [5] | Potency [6] | Potency [7] | Potency [8] | Potency [9] | Potency [10] | Potency [11] | Potency [12] | Potency [19] | Potency [14] | Potency [15] | Potency [16]

CC(=O)OC(C)(C)Cc1ccccc1
inactive: Potency [1] | Potency [2] | Potency [3] | outcome [4] | outcome [5] | Potency [6] | Potency [7] | Potency [8] | Potency [9] | Potency [10] | Potency [18] | Potency [11] | Potency [12] | Potency [13] | Potency [19] | Potency [14] | Potency [16]

O=c1[nH]sc2cc(Cl)ccc12
inactive: Potency [3] | outcome [4] | outcome [5] | Potency [6] | Potency [7] | Potency [8] | Potency [9] | Potency [10] | Potency [18] | Potency [11] | Potency [12] | Potency [15] | Potency [16] | Potency [17]
active: Potency [1] 18.8 µM | Potency [2] 13.3 µM

OC[C@H](Cc1cccc(O)c1)[C@H](CO)Cc1cccc(O)c1
inactive: Potency [1] | Potency [2] | Potency [3] | outcome [4] | outcome [5] | Potency [6] | Potency [7] | Potency [8] | Potency [9] | Potency [10] | Potency [18] | Potency [11] | Potency [12] | Potency [13] | Potency [19] | Potency [14] | Potency [16] | Potency [17]

CCOC(=O)OCC/C(SC(=O)OCC)=C(\C)N(C=O)Cc1cnc(C)nc1N
inactive: Potency [1] | Potency [2] | Potency [3] | outcome [4] | outcome [5] | Potency [6] | Potency [7] | Potency [9] | Potency [20] | Potency [10] | Potency [11] | Potency [12] | Potency [13] | Potency [19] | Potency [14] | Potency [15] | Potency [16]

CC1(C)S[C@@H]2[C@H](NC(=O)Cc3ccccc3)C(=O)N2[C@H]1C(=O)O (tested in a mixture with another compound)
inactive: Potency [1] | Potency [2] | Potency [3] | outcome [4] | outcome [5] | Potency [6] | Potency [8] | Potency [9] | Potency [20] | Potency [13] | Potency [19] | Potency [14] | Potency [15] | Potency [16] | Potency [17]

CCC(=O)CC(C)CC (stereo not given)
inactive: activity change, negative = cytotoxicity [1] 1.61% [at 0.349 µM] | activity, positive = activation [2] -3.45% [at 0.349 µM] | activity change [3] -1.45% [at 0.217 µM, hits give high values] | activation [4] -1.52% [at 0.29 µM] | activation [5] -0.478% [at 0.217 µM] | activation [6] -0.0354% [at 0.249 µM] | activity change, negative = cytotoxicity [8] 1.72% [at 0.249 µM] | activity change, negative = cytotoxicity [9] 22.9% [at 0.249 µM] | activation [20] 5.1% [at 0.249 µM] | activity, negative = inhibition [10] 14.6% [at 0.233 µM] | activation [18] 6.03% [at 0.292 µM] | activity, negative = inhibition [11] -17.2% [at 0.232 µM] | activation [12] 0.0292% [at 0.29 µM] | activation [13] 0.0521% [at 0.349 µM] | activity change, negative = inhibition [19] 1.08% [at 0.349 µM] | activity change, negative = inhibition [14] 7.63% [at 0.349 µM] | activation [16] -3.53% [at 0.349 µM] | activity change, negative = inhibition [17] 8.77% [at 0.348 µM]

CCN(CC)CCc1nc(-c2ccccc2)no1
inactive: Potency [1] | Potency [2] | Potency [3] | outcome [4] | outcome [5] | Potency [6] | Potency [8] | Potency [9] | Potency [20] | Potency [12] | Potency [13] | Potency [14] | Potency [16] | Potency [17]
